Whole data set: some 68,000 sequences, median “fluorescence intensity (a.u.)” near 9,100, cut for the highest 2% near 16,000. The sample holds the highest values, similar sequences and a random draw of the others, so the mix is not that of the screen.
Molecular target: OsWRKY34 (Oryza sativa, UniProt Q0JBA9 1-250)
Assay: protein-binding microarray (RPBM); PBS, 2% BSA, 51.3 ng/ul salmon testes DNA, 50 uM zinc acetate, 200 nM TF, 25 C, 1 h; high values mean tight binding
Details: protein: recombinant; tags: N-terminal polyhistidine and DsRed monomer fusion (pET32a); label: CyDye5-dUTP incorporated in the synthesized complementary strand; 3' TTTTT single-stranded linker to array surface; dsDNA, one strand shown
How it was run: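 An Axon 4000B scanner gave the binding signal as per-feature fluorescence intensity in arbitrary units. This followed washing of a custom Agilent array that had been incubated for 1 h at 25 °C with 200 nM protein in PBS, 2% BSA, salmon testes DNA and 50 µM zinc acetate. The proteins were transcription factors fused at the N-terminus to polyhistidine and DsRed, expressed in E. coli BL21-CodonPlus and purified on Ni–NTA.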

OsWRKY34, sequence (Q0JBA9 entry or part of it): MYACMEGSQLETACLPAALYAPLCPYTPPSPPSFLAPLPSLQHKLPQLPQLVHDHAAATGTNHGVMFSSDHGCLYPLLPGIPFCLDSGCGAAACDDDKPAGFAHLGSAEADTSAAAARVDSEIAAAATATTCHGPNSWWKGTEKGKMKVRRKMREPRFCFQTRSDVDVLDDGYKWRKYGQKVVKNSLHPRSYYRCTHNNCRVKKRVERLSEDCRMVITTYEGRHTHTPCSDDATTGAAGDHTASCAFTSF

Sequence	binding signal
CGCCTCTTTTCGTTTCGTTTCGCCGCCCGCTTCCGCCGCGCGGAGTCACCTAGTGCAG	23300 fluorescence intensity (a.u.)
CACACACACCGATCTTTTCATTCATTCTTTTCTTTCTTTTCGGAGTCACCTAGTGCAG	18700 fluorescence intensity (a.u.)
ATATTTATTAGTTGGCGTGTATGTAAAACTTGTGTGTTTCCGGAGTCACCTAGTGCAG	8400 fluorescence intensity (a.u.)
TGCGTTTCCCGTCAGCCCTGTCACGCCGCCGCCGGTCGCCCGGAGTCACCTAGTGCAG	12000 fluorescence intensity (a.u.)
CCTCCGTTTCAAAATATTTGACACCGTTGACTTTTTAGTACGGAGTCACCTAGTGCAG	14100 fluorescence intensity (a.u.)
GGGATGGGGAAGGTCAGAGCCAATATGATCTGGTAACTCTCGGAGTCACCTAGTGCAG	9510 fluorescence intensity (a.u.)
GCTCAGATTGTTCATCAAGTTTTTCCTCTGTGCTCTGTTTCGGAGTCACCTAGTGCAG	8890 fluorescence intensity (a.u.)
CGGTTTCGTTTGAGATTTTTTTTTGGTGGTTTTGATTTCGCGGAGTCACCTAGTGCAG	8640 fluorescence intensity (a.u.)
GGCTCAACAAATAATGTGAAGATCTCTCATTTTCATTTTCCGGAGTCACCTAGTGCAG	8050 fluorescence intensity (a.u.)
CACCGTTAATTTTTTCTCACATGTTTGACCATTCATCTTACGGAGTCACCTAGTGCAG	14400 fluorescence intensity (a.u.)
CTGCTGTGTTGCACATTTTTCTGCTCTGTATACCTATAATCGGAGTCACCTAGTGCAG	12200 fluorescence intensity (a.u.)
AAGGACCCGTTCTATCTGGTTTTGCGGTTGAAGGATAGAACGGAGTCACCTAGTGCAG	28000 fluorescence intensity (a.u.)
ATTTATTAGTTTGATCCCTCTTTTATCACCATGTATTGCCCGGAGTCACCTAGTGCAG	8570 fluorescence intensity (a.u.)
AGTTTGTCATGGTCTAAAATATTACCCAGGTGTTCTTTGACGGAGTCACCTAGTGCAG	8760 fluorescence intensity (a.u.)
TCGTGTTGGTGGTGGTGGTGGTGTGCGGGCGGGCGGGCGCCGGAGTCACCTAGTGCAG	33300 fluorescence intensity (a.u.)
CGATGTGATTTAGTGAAAAATTTTAGGGTGGGCTAAACAGCGGAGTCACCTAGTGCAG	11500 fluorescence intensity (a.u.)
TTGGTTGGTTGGTTGGTGTTTTGAGGCTTGGGTCGGCTTACGGAGTCACCTAGTGCAG	17100 fluorescence intensity (a.u.)
TGTTGTGTGTTAGTTGTGGTGGTAGCATTTTTTCCTGGTACGGAGTCACCTAGTGCAG	13000 fluorescence intensity (a.u.)
AATTTATAACCGTGACCTGCTGCCATATGCTAACCGTTTACGGAGTCACCTAGTGCAG	8260 fluorescence intensity (a.u.)
CTCTCCTCTCTTCTCGAGCGCGGCGGCGGTGGTGGGGAGGCGGAGTCACCTAGTGCAG	14300 fluorescence intensity (a.u.)
ACTTTTTAAATATGTTTGACCGTTCGTCTTATTCAAAAACCGGAGTCACCTAGTGCAG	9990 fluorescence intensity (a.u.)
TCACCCACCTGTTGACTACCATCACCACTCCTCGTCTGGACGGAGTCACCTAGTGCAG	8590 fluorescence intensity (a.u.)
GTGTATTCTACTTAGTAATTTACTTGGCTTGAATTTTTTTCGGAGTCACCTAGTGCAG	28900 fluorescence intensity (a.u.)
TGTGGTGCGTGCCGCGTGCGGGAGGGCAGGGTGAGGTGAGCGGAGTCACCTAGTGCAG	8810 fluorescence intensity (a.u.)
ACTTTGTCCACCCATTTTGTGTTGTCTCGTTGTTTCTATTCGGAGTCACCTAGTGCAG	17000 fluorescence intensity (a.u.)
CGTCTCCTCTCTCTCTCTCTCTCTCTCTCGCCTCCGCTTCCGGAGTCACCTAGTGCAG	8240 fluorescence intensity (a.u.)
GTCACTTCTCCTTTTTTTTTGGCATGCAATAGACTTCCTTCGGAGTCACCTAGTGCAG	8780 fluorescence intensity (a.u.)
CTCCTCTCTCTCTCAGCTCACCACACCTCGAGTCGCCGCCCGGAGTCACCTAGTGCAG	8180 fluorescence intensity (a.u.)
GAGAGTAAGGATCAGGAGGAGGTGGAGGAGGAGGAGGATGCGGAGTCACCTAGTGCAG	8300 fluorescence intensity (a.u.)
GCACAAGGCAGATGGAGGTTGTACAGCTATTATTATTTCACGGAGTCACCTAGTGCAG	8380 fluorescence intensity (a.u.)
